RecA intein inh: inhibitors of M. tuberculosis RecA intein splicing; cell-free RecA intein splicing, fluorescence; inhibition, % (no concentration beside the values); 290,000 compounds, 0.75% hits; AID 2221; in the data active = inhibition above about 30%
Target sequence (P9WHJ3 whole entry, looked up): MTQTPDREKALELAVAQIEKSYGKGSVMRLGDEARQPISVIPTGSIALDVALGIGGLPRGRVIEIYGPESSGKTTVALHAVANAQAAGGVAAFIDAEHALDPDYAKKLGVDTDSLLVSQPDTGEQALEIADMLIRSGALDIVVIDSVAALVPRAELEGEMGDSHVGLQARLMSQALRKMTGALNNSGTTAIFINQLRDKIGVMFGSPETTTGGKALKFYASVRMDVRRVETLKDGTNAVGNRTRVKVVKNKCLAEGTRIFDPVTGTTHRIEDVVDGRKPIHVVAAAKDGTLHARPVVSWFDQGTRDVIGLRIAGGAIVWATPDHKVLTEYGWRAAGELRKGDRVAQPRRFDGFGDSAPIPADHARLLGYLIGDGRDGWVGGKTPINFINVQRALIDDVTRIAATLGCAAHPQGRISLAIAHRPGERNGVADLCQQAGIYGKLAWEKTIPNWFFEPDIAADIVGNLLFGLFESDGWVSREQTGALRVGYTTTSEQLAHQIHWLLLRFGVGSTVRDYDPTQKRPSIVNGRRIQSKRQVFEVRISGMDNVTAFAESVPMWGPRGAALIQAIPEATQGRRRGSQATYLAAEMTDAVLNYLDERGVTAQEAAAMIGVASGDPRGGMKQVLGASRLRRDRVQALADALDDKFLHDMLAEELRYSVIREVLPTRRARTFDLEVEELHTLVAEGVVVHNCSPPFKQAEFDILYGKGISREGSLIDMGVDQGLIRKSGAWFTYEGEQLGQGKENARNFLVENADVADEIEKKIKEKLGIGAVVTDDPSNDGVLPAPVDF
CCHFV vOTU inh: blocks the CCHF virus ovarian tumor domain protease; CCHFV vOTU protease, Pep-AMC fluorescence; inhibition, % at 11.5 µM; 370,000 compounds, 0.55% hits; AID 651958
Mtb betalactam: beta-lactam sensitization of Mtb H37Rv | M. tuberculosis H37Rv growth with meropenem, percent inhibition | 330,000 compounds, 0.27% hits | inhibition, % at 25 µM; call rule not given here;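 note: growth measured after seven days incubation then overnight dye step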
GDH-TPI counter-1: inhibits GDH-TPI coupling enzymes, artifact for Mtb FBA screen; GDH-TPI coupled enzyme counterscreen, NADH absorbance; inhibition, % at 4.8 µM; 360,000 compounds, 1.2% hits; AID 588335
Mtb FBA inh: inhibits M. tuberculosis FBA enzyme; purified M. tuberculosis FBA, fluorescence read-out; AID 588726; inhibition, % at 1 µM; P9WQA3; 360,000 compounds, 2.3% hits; in the data active = inhibition above about 27%
Mtb FBA inh conf: confirmation of M. tuberculosis fructose-bisphosphate aldolase inhibitors; shares compounds with Mtb FBA inh; purified M. tuberculosis FBA, fluorescence read-out; inhibition, % at 1 µM; 5,600 compounds, 78% hits; AID 651616; in the data active = inhibition above about 27%
GDH-TPI counter-2: inhibits GDH-TPI coupling enzymes, flagging Mtb FBA hits; shares compounds with Mtb FBA inh; GDH-TPI coupled enzyme counterscreen, fluorescence; inhibition, % at 1 µM; 5,600 compounds, 81% hits; in the data active = inhibition above about 10%
A number is an active result; – = inactive; · = not tested or not shown; + = active, no number. Only some compounds are listed: those with a hit (about 4.2% of all), similar ones and a draw of the others. Cut-off read from the data, not from the text of the source, unless noted: active = inhibition above about 30%; inactive = the rest.

SMILES	RecA intein inh	CCHFV vOTU inh	Mtb betalactam	GDH-TPI counter-1	Mtb FBA inh	Mtb FBA inh conf	GDH-TPI counter-2
Nc1c(Cl)cc(Cl)cc1C(=O)OCC(=O)N1CCCC1=O	–	·	–	–	–	·	·
C[C@H](O)[C@@H]1C(=O)N2CCc3c([nH]c4ccccc34)[C@@H]2C[C@@H]1N(C)C(=O)NC1CCCCC1	·	–	·	–	87.0	156.9	116.1
COCCCNC(=O)C[C@H]1C[C@@]2(C(=O)OC)C(=C[C@H](C(C)C)O[C@@H]2C2CC2)N(Cc2ccc3c(c2)OCO3)C1=O	·	–	·	·	·	·	·
COC(=O)C1=CN(Cc2ccc(C)cc2)C=C(C(=O)OC)C1c1cc(OC)c(OC)c(OC)c1	–	–	–	–	33	91	73
Cc1ccc2cc(C(=O)O)c(C)nc2c1	–	–	–	–	–	·	·
CC(=O)OCC(=O)c1ccc2ccn(C(C)=O)c2c1	·	–	–	–	35.8	–	19.9
C[C@H](O)[C@@H]1CN2CCc3c([nH]c4c(-c5ccc6c(c5)OCO6)cccc34)[C@@H]2C[C@@H]1N(C)C(=O)c1ccco1	·	–	·	·	·	·	·
Cc1nc2ccc(-c3nc4ccccc4[nH]3)cc2[nH]1	–	–	–	–	34.4	77.6	60.8
O=C(O)c1cccc(Nc2nc(-c3cc4ccccc4oc3=O)cs2)c1	–	–	–	–	28.4	84.0	71.8
CCCCCN1CCCCC(NC(=O)c2ccc(F)cc2)C1=O (stereo unspecified)	·	–	·	·	·	·	·
CNc1cccc(-c2cc(OC)c(OC)c(OC)c2)n1	·	–	·	–	–	·	·
COc1ccc(C2CC(=O)C(c3ccccc3)=CN2Cc2ccccc2)cc1 (stereo unspecified)	·	–	·	·	·	·	·
Cc1cccn2c(=O)c(C=C(C#N)C#N)c(N3CCN(c4ccccc4)CC3)nc12	–	–	–	–	–	·	·
CCOP(=O)(OCC)c1nc(-c2ccc(Cl)cc2)oc1NCc1ccccc1	–	–	–	–	79	80	102
Cc1ccc(Cn2cc(COC(=O)NCC(C)C)nn2)cc1	·	–	·	·	·	·	·
CC(=O)Nc1ccc(S(=O)(=O)Nc2nc3ccccc3nc2Nc2ccccc2)cc1	–	–	–	–	82	+	+
CCCN(CCC)Cc1c(C(=O)N/N=C/C(C)=C\c2ccco2)nnn1-c1nonc1N	–	–	–	–	–	·	·
O=S(=O)(c1cccc(Cl)c1)N1CN(CC2CCCO2)c2nc3ccccc3nc21 (stereo unspecified)	–	–	–	–	36.1	187.6	146.0
CC(C)CNS(=O)(=O)/C=C/c1ccccc1CNC(=O)OC(C)(C)C	·	–	·	·	·	·	·
O=C(CSc1nnc(-c2ccccc2)n1-c1ccccc1)Nc1ccccc1-c1ccccc1	·	–	·	·	·	·	·
COCCCNC(=O)/C(C#N)=C/c1c(N2CCN(c3ccccc3)CC2)nc2ccccn2c1=O	–	–	–	–	91	112	121
CC(=O)Nc1ccc2nc(NC(=O)COc3ccc([N+](=O)[O-])cc3)sc2c1	–	–	–	–	–	·	·
COC(=O)c1cc(-c2ccc(Oc3ccccc3)cc2)c(=O)n2c1CCC2	·	–	·	·	·	·	·
COc1cc2[nH]c(C(=O)N3CCN(c4ccccc4F)CC3)cc2c(OC)c1OC	–	–	–	–	44.5	+	+
O=C(c1cc2c(s1)-c1ccccc1OC2)N1CCN(c2ccccn2)CC1	–	–	–	–	–	·	·
SMILES	RecA intein inh	CCHFV vOTU inh	Mtb betalactam	GDH-TPI counter-1	Mtb FBA inh	Mtb FBA inh conf	GDH-TPI counter-2
Cc1cc2ccccn2c1C(=O)Nc1cccc(Cl)c1	–	–	–	–	–	·	·
CCN1CCCCC(NC(=O)c2ccc(F)c(F)c2)C1=O (stereo unspecified)	·	–	·	·	·	·	·
CCCC[C@H](C(=O)N(C)c1ccccc1)[C@@H](O)c1ccc(C(C)=O)cc1	·	–	·	·	·	·	·
Cc1ccc(-c2nnc(-c3ccc4c(c3)OCO4)o2)cc1	–	–	–	–	27.0	74.8	55.0
CC(C)CC(c1nnnn1C(C)C)N1CCN(C(=O)c2ccco2)CC1 (stereo unspecified)	–	–	–	–	–	·	·
COC(=O)[C@]12C[C@H](CC(=O)NCC34CC5CC(CC(C5)C3)C4)C(=O)N(CCc3ccc(OC)c(OC)c3)C1=C[C@H](COCc1ccccc1)O[C@@H]2C	·	–	·	·	·	·	·
COc1cc(OC)cc(-c2c(-c3ccc(F)cc3)c3cc(-c4ccc(OC)nc4)ccc3n2C)c1	·	–	–	–	–	·	·
O=C(C1CCCN(S(=O)(=O)c2cccc3ccccc23)C1)N1CCN(Cc2ccccc2)CC1 (stereo unspecified)	·	–	·	·	·	·	·
COc1ccc(COC(=O)N/C=C/c2ccco2)cc1	–	–	–	–	–	·	·
O=C(NCCCN1CCOCC1)c1cc(-c2ccco2)nc2ccccc12	·	–	–	–	89.2	114.9	75.2
CCOC(=O)C1CCN(C(=O)c2cc3cc4cc(OC)ccc4nc3o2)CC1	–	–	–	–	55.4	109.0	98.2
Cc1ccc(-c2cc(-c3ccccc3)cc(-c3ccccc3)[n+]2-c2ccccc2C(=O)O)cc1	–	–	–	–	54.0	–	–
Cc1ccc(C)c(OCC(=O)Nc2nc3ccc([N+](=O)[O-])cc3s2)c1C	–	–	–	–	53.0	–	–
Fc1ccc(C2C3=C(Nc4ncnn42)c2ccccc2OC3c2ccncc2)cc1 (stereo unspecified)	–	–	–	–	37.3	101.8	64.4
CNc1cc(-c2cccc(OC)c2F)nc2ccnn12	·	–	·	–	109	90	62
NC(=O)N/N=C/c1ccc2cccc(OCc3ccccc3)c2n1	–	–	–	–	57.2	172.8	138.2
CCC1(O)C(=O)OCc2c1cc1n(c2=O)Cc2cc3cc(O)ccc3nc2-1 (stereo unspecified)	·	–	·	–	29.5	132.7	120.0
COC(=O)[C@]12CCCCC=C1N(Cc1ccc(OC)cc1)C(=O)[C@@H]2CC(=O)NCCC(C)C	·	–	·	·	·	·	·
CC(c1ccccc1)N1CCn2c(nc3cc(NC(=O)NC4CCCCC4)ccc32)C1 (stereo unspecified)	–	–	–	–	57	56	52
Cc1c(OCc2nn[nH]n2)ccc2c3c(c(=O)oc12)CCC(C)C3 (stereo unspecified)	·	–	–	–	107	+	155
O=C1NN=C2CCCCCCC12 (stereo unspecified)	·	–	·	–	29	85	70
CCOC(=O)[C@]12CCCC3=C1N(CCC3)C(=O)[C@@H](CC(=O)NCC1CCCCC1)C2	·	–	·	·	·	·	·
CC(C)(C)C(=O)c1sc2nc(-c3cccs3)cc(C(F)(F)F)c2c1N	–	–	–	–	30	49	47
Cc1ccc(-c2nc(C3CCCN(S(=O)(=O)c4ccc(C)c(C)c4)C3)no2)cc1 (stereo unspecified)	·	–	·	·	·	·	·
O=C(Nc1ccccc1)/C(=C\c1cccs1)NC(=O)c1ccccc1	–	–	–	–	–	·	·
COP(=O)(OC)c1nc(-c2ccccc2)oc1N1CCOCC1	–	–	–	–	89	83	56
Nn1c(SCC(=O)N2CCOCC2)nnc1-c1n[nH]c2c1CCC2	·	–	·	·	·	·	·
Cc1nn(-c2ccccc2)c(C)c1/C=N\NC(=O)CSc1nc2ccccc2n1Cc1ccc(Cl)cc1	·	–	·	·	·	·	·
O=C(N[C@H](Cc1ccccc1)C(=O)NC1CCCCC1)[C@H]1O[C@@H](n2ccc(=O)[nH]c2=O)[C@H](O)[C@@H]1O	·	–	·	·	·	·	·
COC(=O)C[C@@H]1CC[C@H]2[C@@H](COc3ccc(NC(=O)c4cc(C)on4)cc3C(=O)N2C)O1	·	–	·	·	·	·	·
